In PubChem BioAssay (EPA / NIEHS):
Values joined by “and” are separate entries in the source; they are usually repeats but may differ in a detail not shown here. Identical values can stand only once. Records with an inconclusive call do not appear. The source holds several records for some structures; these can differ, active in one and inactive in another. Active and inactive are the calls of the source. How the source made its calls, unless noted: active means hit-call score of the fitted dose curve at least 0.9, where 1 is the maximum; inactive means score below 0.9.

Tests used:
[1] = molecular target: Hypoxia-inducible factor 1-alpha (Homo sapiens) (UniProt Q16665); test: ATG_HIF1a_CIS: Attagene CIS-FACTORIAL HepG2 Assay for human Hypoxia Inducible Factor 1 (HIF1A) (AID 2282951); conditions: HepG2 Attagene cis-factorial HIF1a reporter transcription; actives raise or lower the signal
Chain of Hypoxia-inducible factor 1-alpha (Homo sapiens) (Q16665 whole entry, looked up): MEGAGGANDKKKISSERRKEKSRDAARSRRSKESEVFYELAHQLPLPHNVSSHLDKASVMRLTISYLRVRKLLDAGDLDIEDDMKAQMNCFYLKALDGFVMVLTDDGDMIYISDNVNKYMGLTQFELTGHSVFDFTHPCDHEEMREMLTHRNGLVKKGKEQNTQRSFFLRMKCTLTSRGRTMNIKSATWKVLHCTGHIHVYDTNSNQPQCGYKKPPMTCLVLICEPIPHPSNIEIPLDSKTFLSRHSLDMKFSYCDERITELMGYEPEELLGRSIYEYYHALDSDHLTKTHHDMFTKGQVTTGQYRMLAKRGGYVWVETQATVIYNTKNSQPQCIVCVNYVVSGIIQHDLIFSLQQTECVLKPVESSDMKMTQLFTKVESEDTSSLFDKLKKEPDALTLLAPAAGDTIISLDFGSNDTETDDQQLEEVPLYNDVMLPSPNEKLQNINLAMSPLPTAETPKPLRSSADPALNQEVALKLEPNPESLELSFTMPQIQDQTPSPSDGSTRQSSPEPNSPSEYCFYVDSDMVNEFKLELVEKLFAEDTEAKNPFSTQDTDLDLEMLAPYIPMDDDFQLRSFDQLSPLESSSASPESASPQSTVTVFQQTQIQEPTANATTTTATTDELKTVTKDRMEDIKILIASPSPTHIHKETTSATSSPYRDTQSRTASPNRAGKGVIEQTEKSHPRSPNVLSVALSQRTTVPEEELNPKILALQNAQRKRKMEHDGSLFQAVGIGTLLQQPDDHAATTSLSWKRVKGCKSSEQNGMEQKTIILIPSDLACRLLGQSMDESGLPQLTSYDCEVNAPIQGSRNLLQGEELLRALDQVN
Procedure, shortened: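 Measures endogenous transcription-factor activity through cis-regulated reporter mRNA in HepG2. Cells dosed 24 h; transcripts quantified by RT-PCR with 6-FAM-labelled products separated by capillary electrophoresis; DMSO serves as negative control.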

[2] = molecular target: Paired box protein Pax-6 (Homo sapiens) (UniProt P26367); test: ATG_Pax6_CIS: Attagene CIS-FACTORIAL HepG2 Assay for human Paired Box 6 (PAX6) (AID 2282956); conditions: HepG2 CIS-FACTORIAL PAX6 reporter transcription, RNA readout; actives raise or lower the signal
Chain of Paired box protein Pax-6 (Homo sapiens) (P26367 whole entry, looked up): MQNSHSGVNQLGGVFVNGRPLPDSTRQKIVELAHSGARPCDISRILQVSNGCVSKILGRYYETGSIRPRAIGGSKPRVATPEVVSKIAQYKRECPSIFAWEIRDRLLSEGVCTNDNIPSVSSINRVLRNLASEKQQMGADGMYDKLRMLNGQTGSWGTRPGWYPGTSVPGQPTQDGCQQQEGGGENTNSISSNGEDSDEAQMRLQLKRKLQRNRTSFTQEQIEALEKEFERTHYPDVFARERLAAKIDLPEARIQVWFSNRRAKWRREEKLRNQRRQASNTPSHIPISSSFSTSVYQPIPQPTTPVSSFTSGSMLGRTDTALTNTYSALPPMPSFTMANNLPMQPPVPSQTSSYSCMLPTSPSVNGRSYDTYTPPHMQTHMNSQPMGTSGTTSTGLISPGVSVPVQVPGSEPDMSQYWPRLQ
Procedure, shortened: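 Readout: reporter transcript fluorescence after RT-PCR and capillary electrophoresis. Cells: HepG2, transiently transfected with cis-regulated MRTUs. Exposure 24 h. Gain or loss of signal fitted bidirectionally relative to DMSO.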

[3] = ATG_TGFb_CIS: Attagene CIS-FACTORIAL HepG2 Assay for human Transforming Growth Factor (TGF) (AID 2282967); conditions: HepG2 Attagene CIS TGFb reporter, mRNA transcription; actives raise or lower the signal
Procedure, shortened: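 HepG2 cells transiently transfected with cis-promoter-driven multiple reporter units measure endogenous TF activity; reporter mRNA quantified at 24 h by RT-PCR, FAM labeling, HpaI digestion and capillary electrophoresis. Bidirectional fit vs DMSO.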

[4] = molecular target: Nuclear receptor subfamily 1 group I member 2 (Homo sapiens) (UniProt O75469); test: ATG_PXR_TRANS: Attagene TRANS-FACTORIAL HepG2 Assay for human Pregnane X Receptor (PXR) (AID 2283008; active means hit-call score of the fitted dose curve at least 0.9, where 1 is the maximum)
Chain of Nuclear receptor subfamily 1 group I member 2 (Homo sapiens) (O75469 whole entry, looked up, the tested form may be a part): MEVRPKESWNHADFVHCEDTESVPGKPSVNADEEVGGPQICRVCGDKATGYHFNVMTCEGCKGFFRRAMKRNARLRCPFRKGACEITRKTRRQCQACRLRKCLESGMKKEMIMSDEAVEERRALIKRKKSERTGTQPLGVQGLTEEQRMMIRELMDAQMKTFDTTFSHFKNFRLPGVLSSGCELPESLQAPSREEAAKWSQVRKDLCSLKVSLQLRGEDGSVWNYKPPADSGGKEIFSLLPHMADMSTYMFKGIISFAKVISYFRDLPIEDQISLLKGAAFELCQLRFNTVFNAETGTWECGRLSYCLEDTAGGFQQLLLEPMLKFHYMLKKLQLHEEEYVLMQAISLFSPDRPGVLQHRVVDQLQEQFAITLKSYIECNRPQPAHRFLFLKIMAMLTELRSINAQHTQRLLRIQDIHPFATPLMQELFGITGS
Procedure, shortened: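 Trans-factorial format: exogenous NR-Gal4 fusion activity, not endogenous factor, in transfected human HepG2 liver cells. After 24 h dosing, RNA isolated, reverse-transcribed, amplified and resolved by capillary electrophoresis; induction scored versus DMSO.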

[5] = ATG_XTT_Cytotoxicity: Cytotoxicity Assessment in the Attagene TRANS-FACTORIAL HepG2 Assay (AID 2283584; active means hit-call score of the fitted dose curve at least 0.9, where 1 is the maximum)
Procedure, shortened: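 HepG2 cells transiently transfected with GAL4-UAS multiple reporter units, dosed 24 h; cytotoxicity read by XTT as loss of signal versus DMSO baseline.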

[6] = read-out: Interleukin-8 (IL8), CXCL8 (gene 3576); test: BSK_3C_IL8: BioMAP Diversity Plus: 3C Assay for Interleukin-8 (IL8) Biomarker Activity (AID 2283020); conditions: primary human endothelial cells (HUVEC); actives raise or lower the signal
Procedure, shortened: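 Using DMSO-treated wells as the baseline, bidirectional curve fitting was applied to ELISA-measured IL-8 from human umbilical vein endothelial cultures sampled 24 h after compound addition.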

[7] = read-out: Thrombomodulin, THBD (gene 7056); test: BSK_3C_Thrombomodulin: BioMAP Diversity Plus: 3C Assay for Thrombomodulin Biomarker Activity (AID 2283029); conditions: primary human endothelial cells (HUVEC); actives raise or lower the signal
Procedure, shortened: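 In a multiplexed primary-cell system, human umbilical vein endothelium received chemical and was assayed 24 h later for thrombomodulin by ELISA. Parallel cultures were SRB-stained (0.1% SRB after 10% TCA fixation, read at 560 nm) to flag cytotoxicity.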

[8] = read-out: Vascular endothelial growth factor receptor 2 (Homo sapiens) (UniProt P35968); test: BSK_4H_VEGFRII: BioMAP Diversity Plus: 4H Assay for Vascular endothelial growth factor receptor 2 (VEGFR2) Biomarker Activity (AID 2283031); conditions: primary human endothelial cells (HUVEC); actives raise or lower the signal;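 on AC50: cell-surface VEGFR2 protein level quantified by ELISA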
Procedure, shortened: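 Primary human umbilical vein endothelial cells (4H system), 24 h exposure; cell-surface VEGFR2 measured by ELISA. Bidirectional fitting versus DMSO; cytotoxicity checked in parallel by SRB total-protein staining.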

[9] = read-out: Monokine induced gamma interferon (MIG), CXCL9 (gene 4283); test: BSK_CASM3C_MIG: BioMAP Diversity Plus: CASM3C Assay for Monokine induced gamma interferon (MIG) Biomarker Activity (AID 2283048); conditions: primary human coronary artery smooth muscle cells; actives raise or lower the signal;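 further: MIG protein level measured by ELISA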
[10] = read-out: serum amyloid A (SAA), SAA1 (gene 6288); test: BSK_CASM3C_SAA: BioMAP Diversity Plus: CASM3C Assay for serum amyloid A (SAA) Biomarker Activity (AID 2283049); conditions: primary human coronary artery smooth muscle cells; actives raise or lower the signal;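 further: SAA protein level quantified by ELISA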
[11] = read-out: Thrombomodulin, THBD (gene 7056); test: BSK_CASM3C_Thrombomodulin: BioMAP Diversity Plus: CASM3C Assay for Thrombomodulin Biomarker Activity (AID 2283051); conditions: primary human coronary artery smooth muscle cells; actives raise or lower the signal;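 further: thrombomodulin protein level measured by ELISA 24 h after dosing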
[12] = read-out: Vascular cell adhesion molecule 1 (VCAM1), VCAM1 (gene 7412); test: BSK_CASM3C_VCAM1: BioMAP Diversity Plus: CASM3C Assay for Vascular cell adhesion molecule 1 (VCAM1) Biomarker Activity (AID 2283055); conditions: primary human coronary artery smooth muscle cells; actives raise or lower the signal;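 further: VCAM-1 protein level quantified by ELISA on the cells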
[13] = read-out: Interleukin-8 (IL8), CXCL8 (gene 3576); test: BSK_LPS_IL8: BioMAP Diversity Plus: LPS Assay for Interleukin-8 (IL8) Biomarker Activity (AID 2283078); conditions: primary human HUVEC with PBMC; actives raise or lower the signal
Procedure, shortened: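 Human umbilical vein endothelial cells co-cultured with PBMC, LPS-stimulated, exposed to compound for 24 h. IL-8 quantified by ELISA; fitted in both directions against DMSO, with SRB total-protein staining of parallel cultures for cytotoxicity.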

[14] = read-out: Tissue Factor, F3 (gene 2152); test: BSK_LPS_TissueFactor: BioMAP Diversity Plus: LPS Assay for Tissue Factor Biomarker Activity (AID 2283084); conditions: primary human HUVEC with PBMC; actives raise or lower the signal
Procedure, shortened: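 Human umbilical vein endothelial cells co-cultured with PBMC were dosed with compound. Cell-surface CD142 was measured by ELISA 24 h later. Activity was fitted bidirectionally against DMSO, with SRB total-protein staining in parallel cultures for cytotoxicity.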

[15] = read-out: Monocyte Chemoattractant Protein-1 (MCP1), CCL2 (gene 6347); test: BSK_hDFCGF_MCP1: BioMAP Diversity Plus: hDFCGF Assay for Monocyte Chemoattractant Protein-1 (MCP1) Biomarker Activity (AID 2284285); conditions: primary human foreskin fibroblasts
Procedure, shortened: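 MCP-1 ELISA readout was taken 24 hours after dosing primary human dermal fibroblasts in the hDFCGF system, with DMSO as baseline. Parallel sulforhodamine B staining of total protein tracked overt cytotoxicity.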

[16] = molecular target: Heat shock factor protein 1 (Homo sapiens) (UniProt Q00613); test: ATG_HSE_CIS: Attagene CIS-FACTORIAL HepG2 Assay for human Heat Shock Transcription Factor 1 (HSE) (AID 2282953); conditions: HepG2 HSE cis-reporter, Attagene RNA transcription; actives raise or lower the signal
Chain of Heat shock factor protein 1 (Homo sapiens) (Q00613 whole entry, looked up): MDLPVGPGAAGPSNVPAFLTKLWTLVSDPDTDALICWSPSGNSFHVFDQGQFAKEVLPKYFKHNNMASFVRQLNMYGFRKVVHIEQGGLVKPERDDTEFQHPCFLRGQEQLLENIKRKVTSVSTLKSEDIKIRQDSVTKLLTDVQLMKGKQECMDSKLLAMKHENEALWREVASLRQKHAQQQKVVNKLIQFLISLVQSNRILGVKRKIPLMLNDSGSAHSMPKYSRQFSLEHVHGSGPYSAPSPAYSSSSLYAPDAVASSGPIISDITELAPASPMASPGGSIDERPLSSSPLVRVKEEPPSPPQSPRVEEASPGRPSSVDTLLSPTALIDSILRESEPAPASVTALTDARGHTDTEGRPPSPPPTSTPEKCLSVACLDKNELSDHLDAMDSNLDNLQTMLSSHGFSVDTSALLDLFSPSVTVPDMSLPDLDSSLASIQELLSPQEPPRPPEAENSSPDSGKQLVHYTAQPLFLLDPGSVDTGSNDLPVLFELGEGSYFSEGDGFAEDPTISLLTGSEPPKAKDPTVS
Procedure, shortened: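 HepG2 cells transfected with cis-promoter reporter units sensing endogenous transcription factor activity; reporter mRNA quantified 24 h post-dose by RT-PCR and capillary electrophoresis of 6-FAM-labelled products. Bidirectional fitting against DMSO.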

[17] = molecular target: human Peroxisome Proliferator-activated Receptor alpha (PPARa), PPARA (gene 5465) (UniProt Q07869); test: ATG_PPARa_TRANS: Attagene TRANS-FACTORIAL HepG2 Assay for human Peroxisome Proliferator-activated Receptor alpha (PPARa) (AID 2283001; active means hit-call score of the fitted dose curve at least 0.9, where 1 is the maximum;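 on AC50: potency for gain of reporter signal over DMSO so agonist or activator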)
Chain of human Peroxisome Proliferator-activated Receptor alpha (PPARa), PPARA (gene 5465) (Q07869 whole entry, looked up, the tested form may be a part): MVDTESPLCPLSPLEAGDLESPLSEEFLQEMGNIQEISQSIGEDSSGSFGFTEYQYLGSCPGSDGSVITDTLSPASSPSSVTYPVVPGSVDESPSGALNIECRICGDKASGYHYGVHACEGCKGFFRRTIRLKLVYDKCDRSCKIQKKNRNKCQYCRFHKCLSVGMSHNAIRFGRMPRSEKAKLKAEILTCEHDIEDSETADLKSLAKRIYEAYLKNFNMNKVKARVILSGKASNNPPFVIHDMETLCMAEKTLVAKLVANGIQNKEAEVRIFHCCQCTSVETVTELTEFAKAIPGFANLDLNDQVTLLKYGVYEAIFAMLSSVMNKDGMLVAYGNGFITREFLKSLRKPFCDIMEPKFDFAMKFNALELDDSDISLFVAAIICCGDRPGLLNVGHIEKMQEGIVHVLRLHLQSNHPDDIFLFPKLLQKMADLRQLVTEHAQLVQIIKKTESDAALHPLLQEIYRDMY
Procedure, shortened: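 Exposure: 24 h, transiently transfected HepG2 cells. Endpoint: GAL4-UAS reporter mRNA, RT-PCR with capillary electrophoresis fluorescence. Baseline: DMSO; increases fitted.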

[18] = molecular target: bovine Estrogen Receptor (ER), ESR1 (gene 407238) (UniProt P49884); test: NVS_NR_bER: NovaScreen (NVS) Nuclear Receptor Binding Assay for bovine Estrogen Receptor (ER) (AID 2283345; active means hit-call score of the fitted dose curve at least 0.9, where 1 is the maximum;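 further: actives lower the bound radioligand count which means they displace the ER ligand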)
Chain of bovine Estrogen Receptor (ER), ESR1 (gene 407238) (P49884 whole entry, looked up): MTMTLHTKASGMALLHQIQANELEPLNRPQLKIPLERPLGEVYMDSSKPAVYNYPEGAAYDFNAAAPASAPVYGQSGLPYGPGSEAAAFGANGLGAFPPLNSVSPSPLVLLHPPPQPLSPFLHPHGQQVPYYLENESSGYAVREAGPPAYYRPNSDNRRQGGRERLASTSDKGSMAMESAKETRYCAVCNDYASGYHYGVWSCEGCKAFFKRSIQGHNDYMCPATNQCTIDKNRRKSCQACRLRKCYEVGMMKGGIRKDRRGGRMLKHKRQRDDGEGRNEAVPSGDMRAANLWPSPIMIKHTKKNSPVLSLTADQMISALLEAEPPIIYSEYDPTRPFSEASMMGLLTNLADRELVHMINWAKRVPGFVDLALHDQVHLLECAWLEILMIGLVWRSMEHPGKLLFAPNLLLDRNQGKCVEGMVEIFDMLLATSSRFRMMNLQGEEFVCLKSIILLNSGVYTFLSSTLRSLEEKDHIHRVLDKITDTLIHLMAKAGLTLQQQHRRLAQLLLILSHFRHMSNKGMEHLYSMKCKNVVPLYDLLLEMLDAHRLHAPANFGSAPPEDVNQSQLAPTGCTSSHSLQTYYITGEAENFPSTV
Procedure, shortened: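 Scintillation counting of displaced radioligand gave the readout; bovine uterine membrane extract supplied the receptor. Measured 18 h post-dose, normalized to DMSO baseline. Single 25 uM duplicate screen preceded concentration-response follow-up.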

[19] = CCTE_Harrill_HTTr_Viability_MCF7: CCTE's 6-hour Cell Viability Assessment for the High-Throughput Transcriptomics (HTTr) Platform, in MCF-7 cells cultured in DMEM + 10% fetal bovine serum, Harrill Lab (AID 2284010)
Procedure, shortened: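 Eight-point concentration series, six-hour exposure. Propidium iodide exclusion imaged to assess membrane integrity as a cytotoxicity readout; bidirectional fitting was done with DMSO as negative control and activity baseline.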

[20] = CCTE_Harrill_HTTr_Apoptosis_MCF7: CCTE's 6-hour Apoptosis Assessment for the High-Throughput Transcriptomics (HTTr) Platform, in MCF-7 cells cultured in DMEM + 10% fetal bovine serum, Harrill Lab (AID 2284011)
Procedure, shortened: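 MCF-7 cells in DMEM + 10% FBS exposed 6 h to chemicals over an eight-point dilution series. Caspase-3/7 activation imaged by high-content CellEvent Green staining; fitted bidirectionally versus DMSO.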

Measured: AC50

CCC(=O)OCc1ccc(OC)cc1
active: [4] 31.6 µM
inactive: [1] | [2] | [3] | [5]

Cc1c(C(N)=O)cc([N+](=O)[O-])cc1[N+](=O)[O-]
inactive: [6] | [7] | [8] | [9] | [10] | [11] | [12] | [13] | [14] | [15]

CCCCCCC1CCCC(=O)O1 (configuration not stated)
inactive: [1] | [16] | [2] | [4] | [5]
active: [17] 27.3 µM

CC(C)C1OCCN1CCOC(=O)NCCCCCCNC(=O)OCCN1CCOC1C(C)C (configuration not stated)
inactive: [6] | [7] | [8] | [9] | [10] | [11] | [12] | [13] | [14] | [15]
active: [8] 33 µM | [15] 149 nM

O=[N+]([O-])c1cc(S(=O)(=O)Nc2ccccc2)ccc1Nc1ccccc1
active: [6] 30.7 µM | [7] 20 µM | [8] 32.6 µM | [11] 5.66 µM and 8.09 µM | [12] 20 µM | [13] 22.7 µM and 20 µM | [14] 2.78 µM | [15] 30.8 µM and 29.7 µM
inactive: [6] | [7] | [8] | [9] | [10] | [12] | [14]

O=[N+]([O-])c1cc[n+]([O-])cc1
inactive: [18]

CCOc1ccc2c(c1)C(C)CC(C)(C)N2 (configuration not stated)
inactive: [1] | [16] | [2] | [3] | [5]
active: [4] 3.63 µM

CC/C=C\CCCCCO
inactive: [1] | [16] | [2] | [3] | [17] | [4] | [5]

CCCCCCCCCCCCSC#N
inactive: [18]

CCCc1c(OCCCCc2nn[nH]n2)ccc(C(C)=O)c1O
inactive: [16] | [2] | [3] | [4] | [5] | [19] | [20]
active: [17] 27.7 µM

COc1ccc(C(=O)c2ccccc2O)c(O)c1
active: [6] 7.28 µM | [9] 20 µM and 16.1 µM | [12] 13.4 µM and 3.97 µM
inactive: [6] | [7] | [8] | [10] | [11] | [13] | [14] | [19] | [20] | [15]

COC(=O)CCSCCC(=O)OC
inactive: [1] | [16] | [2] | [3] | [17] | [4] | [5]

CCC[Si](OC(C)=O)(OC(C)=O)OC(C)=O
inactive: [6] | [7] | [8] | [9] | [10] | [11] | [12] | [13] | [14] | [15]

CCCCCC1CCCC(=O)O1 (configuration not stated)
inactive: [1] | [16] | [3] | [17] | [4] | [5]

Cc1ccccc1S(=O)(=O)O
inactive: [1] | [16] | [2] | [3] | [17] | [5]

O=C1CCCCCCCCCCCCCC1
active: [16] 62.1 µM | [4] 26.6 µM
inactive: [1] | [2] | [3] | [5]

CCCCNC(N)=O
inactive: [1] | [16] | [2] | [3] | [17] | [4] | [5]

O=S(=O)(O)c1cc(Cl)c(Cl)cc1Cl
inactive: [18]

CCCCCCC/C=C/C=O
inactive: [18]

Cc1cccc(NC(=S)N(C)C)c1
inactive: [18]

C[C@@H]1[C@H](O)[C@@H](C)/C=C/C=C/C=C/C=C/C=C/C=C/C=C/[C@H](O[C@@H]2O[C@H](C)[C@@H](O)[C@H](N)[C@@H]2O)C[C@@H]2O[C@](O)(C[C@@H](O)C[C@@H](O)[C@H](O)CC[C@@H](O)C[C@@H](O)CC(=O)O[C@H]1C)C[C@H](O)[C@H]2C(=O)O
inactive: [19] | [20]

Oc1ccc2c(c1)Cc1ccccc1-2
active: [18] 36.3 µM
inactive: [19] | [20]

CCC(=O)C(=O)CC
inactive: [18]

CCCCCCCCCCCCN(CCO)CCO
inactive: [18]

CNC(=O)Nc1ccc(Cl)c(Cl)c1
inactive: [18]

CCOc1nc2cccc(C(=O)OC(C)OC(=O)OC3CCCCC3)c2n1Cc1ccc(-c2ccccc2-c2nn[nH]n2)cc1 (configuration not stated)
inactive: [19] | [20]

CNCCC(Oc1ccc(C(F)(F)F)cc1)c1ccccc1 (configuration not stated)
active: [19] 75.8 µM | [20] 69.4 µM

CC(O)(c1ccc(Cl)cc1)c1ccc(Cl)cc1
inactive: [18]

COc1ccc(COC=O)cc1
inactive: [18]

CC(COc1ccccc1)N(CCCl)Cc1ccccc1 (configuration not stated)
inactive: [19] | [20]

C#C[C@]1(OC(C)=O)CC[C@H]2[C@@H]3CCC4=C[C@@H](OC(C)=O)CC[C@@H]4[C@H]3CC[C@@]21C
inactive: [19] | [20]
